# Assay results reported in publication PMC11006913.
# Residue numbers refer to the chain shown, from its start.
# How the values were obtained:
# Assay in all cases: PBM; 200 nM protein, PBS
# Conditions in all cases: dsDNA, one strand shown
# HOXB4 [1] = target: HOXB4 (Homo sapiens, UniProt P17483 148-234)
# VENTX [2] = target: T1, VENTX (Homo sapiens, UniProt O95231 78-163, R121Q)
# T1 sequence: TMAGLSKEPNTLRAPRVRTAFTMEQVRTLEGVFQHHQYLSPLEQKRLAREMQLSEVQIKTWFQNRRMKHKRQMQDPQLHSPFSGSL
# ALX4 = ALX4 (Homo sapiens, UniProt Q9H161 200-286)
# ALX4, sequence (Q9H161 200-286): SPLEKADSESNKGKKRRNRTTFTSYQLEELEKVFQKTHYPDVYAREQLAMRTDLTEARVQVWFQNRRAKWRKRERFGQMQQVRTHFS
# PAX4 [3] = target: T2, PAX4 (Homo sapiens, UniProt O43316 9-242, R200K)
# T2 sequence: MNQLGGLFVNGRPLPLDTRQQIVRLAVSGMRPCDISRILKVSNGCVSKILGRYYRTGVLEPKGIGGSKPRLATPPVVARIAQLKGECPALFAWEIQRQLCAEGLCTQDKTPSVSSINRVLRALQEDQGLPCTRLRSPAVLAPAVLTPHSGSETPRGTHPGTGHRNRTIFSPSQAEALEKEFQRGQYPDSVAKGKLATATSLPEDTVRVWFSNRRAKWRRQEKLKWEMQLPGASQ
# PRRX1 [4] = target: PRRX1 (Homo sapiens, UniProt P54821 80-166, F113S)
# PRRX1 (Homo sapiens, UniProt P54821 80-166, F113S), sequence (P54821 80-166 F113S): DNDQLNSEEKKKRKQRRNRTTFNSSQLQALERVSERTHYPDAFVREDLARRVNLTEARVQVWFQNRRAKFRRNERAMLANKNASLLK
# VENTX [5] = target: T3, VENTX (Homo sapiens, UniProt O95231 78-163, Y115F)
# T3 sequence: T1 sequence with Y38F, Q44R
# HOXB6 = HOXB6 (Homo sapiens, UniProt P17509 132-218, K202E)
# HOXB6, sequence (P17509 132-218 K202E): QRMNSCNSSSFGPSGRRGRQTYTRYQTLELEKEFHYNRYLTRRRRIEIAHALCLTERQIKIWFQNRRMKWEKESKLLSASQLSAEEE
# HOXA2 [6] = target: HOXA2 (Homo sapiens, UniProt O43364 129-215, R185T)
# HOXA2 (Homo sapiens, UniProt O43364 129-215, R185T), sequence (O43364 129-215 R185T): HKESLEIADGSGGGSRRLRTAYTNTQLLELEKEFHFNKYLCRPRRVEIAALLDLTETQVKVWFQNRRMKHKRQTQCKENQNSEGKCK
# HOXA4 [7] = target: HOXA4 (Homo sapiens, UniProt Q00056 201-287, R217L)
# HOXA4 (Homo sapiens, UniProt Q00056 201-287, R217L), sequence (Q00056 201-287 R217L): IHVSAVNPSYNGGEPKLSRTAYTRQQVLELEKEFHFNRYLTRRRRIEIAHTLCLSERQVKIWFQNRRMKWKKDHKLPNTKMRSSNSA
# HOXB4 [8] = target: HOXB4 (Homo sapiens, UniProt P17483 148-234, V174I)
# HOXB4 (Homo sapiens, UniProt P17483 148-234, V174I), sequence (P17483 148-234 V174I): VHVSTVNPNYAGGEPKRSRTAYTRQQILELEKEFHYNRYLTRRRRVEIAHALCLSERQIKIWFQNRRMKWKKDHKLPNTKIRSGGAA
# PAX4 [9] = target: T4, PAX4 (Homo sapiens, UniProt O43316 9-242, R200Q)
# T4 sequence: T2 sequence with K192Q
# HOXA2 [10] = target: HOXA2 (Homo sapiens, UniProt O43364 129-215, R185K)
# HOXA2 (Homo sapiens, UniProt O43364 129-215, R185K), sequence (O43364 129-215 R185K): as the sequence (O43364 129-215 R185T) above, with T57K counted along it
# PAX4 [11] = target: T5, PAX4 (Homo sapiens, UniProt O43316 9-242, F177V)
# T5 sequence: T2 sequence with F169V, K192R
# PAX4 [12] = target: T6, PAX4 (Homo sapiens, UniProt O43316 9-242, F177Y)
# T6 sequence: T2 sequence with F169Y, K192R
# VAX1 [13] = target: VAX1 (Homo sapiens, UniProt Q5SQQ9 86-172, T142I)
# VAX1 (Homo sapiens, UniProt Q5SQQ9 86-172, T142I), sequence (Q5SQQ9 86-172 T142I): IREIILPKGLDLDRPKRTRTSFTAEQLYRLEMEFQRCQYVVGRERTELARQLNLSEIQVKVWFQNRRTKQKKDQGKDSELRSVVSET
# HOXA4 [14] = target: HOXA4 (Homo sapiens, UniProt Q00056 201-287, W262F)
# HOXA4 (Homo sapiens, UniProt Q00056 201-287, W262F), sequence (Q00056 201-287 W262F): as the sequence (Q00056 201-287 R217L) above, with L17R, W62F counted along it
# PRRX1 [15] = target: PRRX1 (Homo sapiens, UniProt P54821 80-166)
# PRRX1 (Homo sapiens, UniProt P54821 80-166), sequence (P54821 80-166): as the sequence (P54821 80-166 F113S) above, with S34F counted along it
# VAX1 [16] = target: VAX1 (Homo sapiens, UniProt Q5SQQ9 86-172, K157R)
# VAX1 (Homo sapiens, UniProt Q5SQQ9 86-172, K157R), sequence (Q5SQQ9 86-172 K157R): as the sequence (Q5SQQ9 86-172 T142I) above, with I57T, K72R counted along it
# MSX2 [17] = target: MSX2 (Homo sapiens, UniProt P35548 130-214)
# MSX2 (Homo sapiens, UniProt P35548 130-214), sequence (P35548 130-214): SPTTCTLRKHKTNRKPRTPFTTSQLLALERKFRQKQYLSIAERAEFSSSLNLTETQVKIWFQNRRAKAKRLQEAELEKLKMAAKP
# MSX2 [18] = target: MSX2 (Homo sapiens, UniProt P35548 130-214, F161Y)
# MSX2 (Homo sapiens, UniProt P35548 130-214, F161Y), sequence (P35548 130-214 F161Y): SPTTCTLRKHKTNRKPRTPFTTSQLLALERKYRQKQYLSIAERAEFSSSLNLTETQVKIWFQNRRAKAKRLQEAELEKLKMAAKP
# HOXB4 (Homo sapiens, UniProt P17483 148-234), sequence (P17483 148-234): as the sequence (P17483 148-234 V174I) above, with I27V counted along it
Sequence,binding signal (HOXB4 [1]),binding signal (VENTX [2]),binding signal (ALX4),binding signal (PAX4 [3]),binding signal (PRRX1 [4]),binding signal (VENTX [5]),binding signal (HOXB6),binding signal (HOXA2 [6]),binding signal (HOXA4 [7]),binding signal (HOXB4 [8]),binding signal (PAX4 [9]),binding signal (HOXA2 [10]),binding signal (PAX4 [11]),binding signal (PAX4 [12]),binding signal (VAX1 [13]),binding signal (HOXA4 [14]),binding signal (PRRX1 [15]),binding signal (VAX1 [16]),binding signal (MSX2 [17]),binding signal (MSX2 [18])
ATTAATGA,"13.5 upbm affinity estimate (log intensity, higher = more binding, comparable within an allelic series)","12.2 upbm affinity estimate (log intensity, higher = more binding, comparable within an allelic series)","13.8 upbm affinity estimate (log intensity, higher = more binding, comparable within an allelic series)","11.8 upbm affinity estimate (log intensity, higher = more binding, comparable within an allelic series)","11.2 upbm affinity estimate (log intensity, higher = more binding, comparable within an allelic series)","12.1 upbm affinity estimate (log intensity, higher = more binding, comparable within an allelic series)","10.3 upbm affinity estimate (log intensity, higher = more binding, comparable within an allelic series)","13.3 upbm affinity estimate (log intensity, higher = more binding, comparable within an allelic series)","12.9 upbm affinity estimate (log intensity, higher = more binding, comparable within an allelic series)","14.1 upbm affinity estimate (log intensity, higher = more binding, comparable within an allelic series)","12.1 upbm affinity estimate (log intensity, higher = more binding, comparable within an allelic series)","13.7 upbm affinity estimate (log intensity, higher = more binding, comparable within an allelic series)","10.6 upbm affinity estimate (log intensity, higher = more binding, comparable within an allelic series)","11.1 upbm affinity estimate (log intensity, higher = more binding, comparable within an allelic series)","13.4 upbm affinity estimate (log intensity, higher = more binding, comparable within an allelic series)","12.2 upbm affinity estimate (log intensity, higher = more binding, comparable within an allelic series)","13.3 upbm affinity estimate (log intensity, higher = more binding, comparable within an allelic series)","13.3 upbm affinity estimate (log intensity, higher = more binding, comparable within an allelic series)",–,–
TAATTACA,"13.6 upbm affinity estimate (log intensity, higher = more binding, comparable within an allelic series)","12.2 upbm affinity estimate (log intensity, higher = more binding, comparable within an allelic series)","14.2 upbm affinity estimate (log intensity, higher = more binding, comparable within an allelic series)","11.9 upbm affinity estimate (log intensity, higher = more binding, comparable within an allelic series)","11.6 upbm affinity estimate (log intensity, higher = more binding, comparable within an allelic series)","12.2 upbm affinity estimate (log intensity, higher = more binding, comparable within an allelic series)","10.2 upbm affinity estimate (log intensity, higher = more binding, comparable within an allelic series)","13.9 upbm affinity estimate (log intensity, higher = more binding, comparable within an allelic series)","12.9 upbm affinity estimate (log intensity, higher = more binding, comparable within an allelic series)","14.4 upbm affinity estimate (log intensity, higher = more binding, comparable within an allelic series)","12.3 upbm affinity estimate (log intensity, higher = more binding, comparable within an allelic series)","14 upbm affinity estimate (log intensity, higher = more binding, comparable within an allelic series)","10.8 upbm affinity estimate (log intensity, higher = more binding, comparable within an allelic series)","11.2 upbm affinity estimate (log intensity, higher = more binding, comparable within an allelic series)","13.6 upbm affinity estimate (log intensity, higher = more binding, comparable within an allelic series)","12.3 upbm affinity estimate (log intensity, higher = more binding, comparable within an allelic series)","13.5 upbm affinity estimate (log intensity, higher = more binding, comparable within an allelic series)","13.6 upbm affinity estimate (log intensity, higher = more binding, comparable within an allelic series)","14.1 upbm affinity estimate (log intensity, higher = more binding, comparable within an allelic series)","13.7 upbm affinity estimate (log intensity, higher = more binding, comparable within an allelic series)"
TTAATTAA,"13.5 upbm affinity estimate (log intensity, higher = more binding, comparable within an allelic series)","12.4 upbm affinity estimate (log intensity, higher = more binding, comparable within an allelic series)","14.7 upbm affinity estimate (log intensity, higher = more binding, comparable within an allelic series)","12.1 upbm affinity estimate (log intensity, higher = more binding, comparable within an allelic series)","12.1 upbm affinity estimate (log intensity, higher = more binding, comparable within an allelic series)","12.1 upbm affinity estimate (log intensity, higher = more binding, comparable within an allelic series)","10.3 upbm affinity estimate (log intensity, higher = more binding, comparable within an allelic series)","13.7 upbm affinity estimate (log intensity, higher = more binding, comparable within an allelic series)","13.2 upbm affinity estimate (log intensity, higher = more binding, comparable within an allelic series)","14.2 upbm affinity estimate (log intensity, higher = more binding, comparable within an allelic series)","12.6 upbm affinity estimate (log intensity, higher = more binding, comparable within an allelic series)","13.7 upbm affinity estimate (log intensity, higher = more binding, comparable within an allelic series)","11.2 upbm affinity estimate (log intensity, higher = more binding, comparable within an allelic series)","11.6 upbm affinity estimate (log intensity, higher = more binding, comparable within an allelic series)","13.6 upbm affinity estimate (log intensity, higher = more binding, comparable within an allelic series)","13.1 upbm affinity estimate (log intensity, higher = more binding, comparable within an allelic series)","13.7 upbm affinity estimate (log intensity, higher = more binding, comparable within an allelic series)","13.5 upbm affinity estimate (log intensity, higher = more binding, comparable within an allelic series)","13.9 upbm affinity estimate (log intensity, higher = more binding, comparable within an allelic series)","13.5 upbm affinity estimate (log intensity, higher = more binding, comparable within an allelic series)"
AATTAATG,"13.4 upbm affinity estimate (log intensity, higher = more binding, comparable within an allelic series)","12 upbm affinity estimate (log intensity, higher = more binding, comparable within an allelic series)","14 upbm affinity estimate (log intensity, higher = more binding, comparable within an allelic series)","11.9 upbm affinity estimate (log intensity, higher = more binding, comparable within an allelic series)","11.3 upbm affinity estimate (log intensity, higher = more binding, comparable within an allelic series)","11.8 upbm affinity estimate (log intensity, higher = more binding, comparable within an allelic series)","10.1 upbm affinity estimate (log intensity, higher = more binding, comparable within an allelic series)","13 upbm affinity estimate (log intensity, higher = more binding, comparable within an allelic series)","12.5 upbm affinity estimate (log intensity, higher = more binding, comparable within an allelic series)","14 upbm affinity estimate (log intensity, higher = more binding, comparable within an allelic series)","12.3 upbm affinity estimate (log intensity, higher = more binding, comparable within an allelic series)","13.5 upbm affinity estimate (log intensity, higher = more binding, comparable within an allelic series)","10.6 upbm affinity estimate (log intensity, higher = more binding, comparable within an allelic series)","11.2 upbm affinity estimate (log intensity, higher = more binding, comparable within an allelic series)","12.9 upbm affinity estimate (log intensity, higher = more binding, comparable within an allelic series)","11.9 upbm affinity estimate (log intensity, higher = more binding, comparable within an allelic series)","13.4 upbm affinity estimate (log intensity, higher = more binding, comparable within an allelic series)","12.8 upbm affinity estimate (log intensity, higher = more binding, comparable within an allelic series)","13.5 upbm affinity estimate (log intensity, higher = more binding, comparable within an allelic series)","13.2 upbm affinity estimate (log intensity, higher = more binding, comparable within an allelic series)"
